# Tests used:
# Assay in all cases: DAPPL (digital affinity profiling via proximity ligation, sequencing); 10 mM Tris-HCl pH 7.5, 50 mM NaCl, 1 mM DTT, 4% glycerol, room temperature, 30 min; GST-TFs on glutathione beads, 16-mer random dsDNA library, 0.1% formaldehyde crosslink after washing; high values mean tight binding
# FEV = target: T1, FEV (Homo sapiens, UniProt Q99581 1-238); settings: protein: recombinant; tags: N-terminal GST; dsDNA, one strand shown
# T1 sequence: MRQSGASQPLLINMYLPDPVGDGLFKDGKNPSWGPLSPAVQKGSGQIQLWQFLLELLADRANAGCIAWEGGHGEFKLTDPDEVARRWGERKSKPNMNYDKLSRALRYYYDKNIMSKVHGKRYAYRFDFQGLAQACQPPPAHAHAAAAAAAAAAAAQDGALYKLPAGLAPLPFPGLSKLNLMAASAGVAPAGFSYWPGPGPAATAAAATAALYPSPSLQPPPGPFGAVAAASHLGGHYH
# Summary of the method: (§1)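 Yeast served to express human transcription factors as GST fusions, which were then captured on glutathione beads and labelled with DNA barcodes. Pooled with a tag-only sample, they were incubated with 200 nmole of a 16-mer random double-stranded DNA library for 30 min at room temperature in Tris/NaCl/DTT/glycerol buffer, washed, crosslinked with 0.1% formaldehyde, ligated by proximity, amplified by PCR and sequenced. Dividing each hexamer's read frequency for a factor by its frequency for the tag-only sample gives the binding signal.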
# ETV5 = ETV5 (Homo sapiens, UniProt P41161 1-510); settings: protein: recombinant; tags: N-terminal GST; dsDNA, one strand shown
# ETV5, sequence (P41161 whole entry): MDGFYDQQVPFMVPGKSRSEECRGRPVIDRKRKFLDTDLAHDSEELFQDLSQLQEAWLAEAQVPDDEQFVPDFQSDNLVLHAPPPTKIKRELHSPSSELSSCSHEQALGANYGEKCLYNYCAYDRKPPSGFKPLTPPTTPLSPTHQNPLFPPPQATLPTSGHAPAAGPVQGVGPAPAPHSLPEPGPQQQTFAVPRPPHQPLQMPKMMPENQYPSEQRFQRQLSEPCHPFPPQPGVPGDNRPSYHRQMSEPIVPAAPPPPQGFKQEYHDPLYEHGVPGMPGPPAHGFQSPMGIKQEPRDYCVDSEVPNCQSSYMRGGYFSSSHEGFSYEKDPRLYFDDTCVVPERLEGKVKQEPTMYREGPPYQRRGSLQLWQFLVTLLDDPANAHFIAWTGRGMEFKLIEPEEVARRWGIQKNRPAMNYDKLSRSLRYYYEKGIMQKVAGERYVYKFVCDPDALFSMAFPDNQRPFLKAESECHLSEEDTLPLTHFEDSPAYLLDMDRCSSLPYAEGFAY
# Summary of the method: as §1
# HSF1 = HSF1 (Homo sapiens, UniProt Q00613 1-529); settings: protein: recombinant; tags: N-terminal GST; chain copies: 3; dsDNA, one strand shown
# HSF1, sequence (Q00613 whole entry): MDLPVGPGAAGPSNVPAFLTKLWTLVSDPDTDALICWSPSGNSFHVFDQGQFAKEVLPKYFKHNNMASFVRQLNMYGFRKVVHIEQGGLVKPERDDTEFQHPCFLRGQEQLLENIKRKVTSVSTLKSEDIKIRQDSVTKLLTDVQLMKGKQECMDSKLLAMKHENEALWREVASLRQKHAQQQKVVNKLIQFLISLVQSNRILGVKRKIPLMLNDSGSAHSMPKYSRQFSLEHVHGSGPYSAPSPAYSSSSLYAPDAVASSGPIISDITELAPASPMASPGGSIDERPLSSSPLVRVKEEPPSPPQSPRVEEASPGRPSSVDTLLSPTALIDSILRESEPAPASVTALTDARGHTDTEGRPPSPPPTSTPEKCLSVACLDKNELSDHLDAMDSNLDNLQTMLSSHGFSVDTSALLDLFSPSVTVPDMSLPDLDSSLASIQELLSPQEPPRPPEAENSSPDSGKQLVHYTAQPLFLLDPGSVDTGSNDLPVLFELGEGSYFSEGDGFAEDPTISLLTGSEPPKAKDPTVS
# Summary of the method: as §1
# SPIC = target: T2, SPIC (Homo sapiens, UniProt Q8N5J4 1-248); settings: protein: recombinant; tags: N-terminal GST; dsDNA, one strand shown
# T2 sequence: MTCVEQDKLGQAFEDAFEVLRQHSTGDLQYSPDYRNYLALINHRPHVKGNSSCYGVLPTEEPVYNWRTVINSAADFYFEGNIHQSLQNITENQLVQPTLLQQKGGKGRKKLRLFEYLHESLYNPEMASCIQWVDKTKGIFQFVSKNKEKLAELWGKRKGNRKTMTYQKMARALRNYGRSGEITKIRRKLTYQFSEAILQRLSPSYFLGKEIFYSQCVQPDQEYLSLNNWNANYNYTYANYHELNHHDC
# Summary of the method: as §1
# ELF4 = ELF4 (Homo sapiens, UniProt Q99607 1-663); settings: protein: recombinant; tags: N-terminal GST; dsDNA, one strand shown
# ELF4, sequence (Q99607 whole entry): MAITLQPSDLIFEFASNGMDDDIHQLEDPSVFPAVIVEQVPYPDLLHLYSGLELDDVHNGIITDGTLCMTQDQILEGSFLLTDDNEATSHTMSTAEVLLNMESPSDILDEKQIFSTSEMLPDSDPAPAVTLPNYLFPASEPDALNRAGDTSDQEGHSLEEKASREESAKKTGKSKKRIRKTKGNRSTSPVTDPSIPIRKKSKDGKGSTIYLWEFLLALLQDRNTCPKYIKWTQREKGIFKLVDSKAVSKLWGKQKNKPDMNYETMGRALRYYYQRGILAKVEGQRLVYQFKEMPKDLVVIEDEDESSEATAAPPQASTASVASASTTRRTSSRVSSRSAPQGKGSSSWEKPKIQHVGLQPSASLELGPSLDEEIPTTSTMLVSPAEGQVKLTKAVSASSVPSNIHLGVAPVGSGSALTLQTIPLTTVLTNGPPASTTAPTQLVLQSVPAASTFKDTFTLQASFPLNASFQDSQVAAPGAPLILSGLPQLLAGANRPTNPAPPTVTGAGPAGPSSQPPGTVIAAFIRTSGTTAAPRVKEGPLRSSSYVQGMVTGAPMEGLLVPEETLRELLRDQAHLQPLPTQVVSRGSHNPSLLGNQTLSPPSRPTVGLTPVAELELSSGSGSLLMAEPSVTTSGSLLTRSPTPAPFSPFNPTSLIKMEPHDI
# Summary of the method: as §1
# ELK4 = target: T3, ELK4 (Homo sapiens, UniProt P28324-2 1-405); settings: protein: recombinant; tags: N-terminal GST; dsDNA, one strand shown
# T3 sequence: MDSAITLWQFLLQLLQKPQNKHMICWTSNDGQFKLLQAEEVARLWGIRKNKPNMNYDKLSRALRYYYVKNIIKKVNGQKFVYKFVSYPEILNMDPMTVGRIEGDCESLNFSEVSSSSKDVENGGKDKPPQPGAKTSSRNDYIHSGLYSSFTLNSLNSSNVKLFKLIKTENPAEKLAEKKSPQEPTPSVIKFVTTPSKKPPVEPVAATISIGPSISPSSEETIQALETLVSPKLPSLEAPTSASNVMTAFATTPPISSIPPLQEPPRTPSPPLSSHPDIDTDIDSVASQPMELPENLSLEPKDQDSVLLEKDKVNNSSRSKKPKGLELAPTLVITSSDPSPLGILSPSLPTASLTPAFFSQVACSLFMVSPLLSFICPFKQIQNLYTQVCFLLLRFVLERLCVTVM
# Summary of the method: as §1
# ETV2 = target: T4, ETV2 (Homo sapiens, UniProt O00321 1-342); settings: protein: recombinant; tags: N-terminal GST; dsDNA, one strand shown
# T4 sequence: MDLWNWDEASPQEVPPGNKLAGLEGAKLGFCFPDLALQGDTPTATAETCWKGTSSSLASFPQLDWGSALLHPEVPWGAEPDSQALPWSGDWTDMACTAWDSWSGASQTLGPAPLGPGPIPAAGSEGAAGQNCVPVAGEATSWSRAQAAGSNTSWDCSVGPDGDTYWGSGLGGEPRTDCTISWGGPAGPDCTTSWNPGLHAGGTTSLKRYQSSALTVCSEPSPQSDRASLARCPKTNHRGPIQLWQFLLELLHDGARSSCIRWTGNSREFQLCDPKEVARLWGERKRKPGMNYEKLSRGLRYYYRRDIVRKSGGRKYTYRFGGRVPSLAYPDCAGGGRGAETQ
# Summary of the method: as §1
# ELF3 = target: T5, ELF3 (Homo sapiens, UniProt P78545 1-371); settings: protein: recombinant; tags: N-terminal GST; dsDNA, one strand shown
# T5 sequence: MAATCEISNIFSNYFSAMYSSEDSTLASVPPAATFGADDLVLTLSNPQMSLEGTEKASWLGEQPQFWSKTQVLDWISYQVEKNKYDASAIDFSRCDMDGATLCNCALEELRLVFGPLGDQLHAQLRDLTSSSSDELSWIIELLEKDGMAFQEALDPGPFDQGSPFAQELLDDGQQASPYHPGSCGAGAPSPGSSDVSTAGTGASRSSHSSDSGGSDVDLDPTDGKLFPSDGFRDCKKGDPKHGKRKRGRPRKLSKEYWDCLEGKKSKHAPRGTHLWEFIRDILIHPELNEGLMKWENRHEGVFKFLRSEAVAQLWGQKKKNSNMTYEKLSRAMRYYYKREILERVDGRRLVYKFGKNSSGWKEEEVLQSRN
# Summary of the method: as §1
# CRX = CRX (Homo sapiens, UniProt O43186 1-299); settings: protein: recombinant; tags: N-terminal GST; dsDNA, one strand shown
# CRX, sequence (O43186 whole entry): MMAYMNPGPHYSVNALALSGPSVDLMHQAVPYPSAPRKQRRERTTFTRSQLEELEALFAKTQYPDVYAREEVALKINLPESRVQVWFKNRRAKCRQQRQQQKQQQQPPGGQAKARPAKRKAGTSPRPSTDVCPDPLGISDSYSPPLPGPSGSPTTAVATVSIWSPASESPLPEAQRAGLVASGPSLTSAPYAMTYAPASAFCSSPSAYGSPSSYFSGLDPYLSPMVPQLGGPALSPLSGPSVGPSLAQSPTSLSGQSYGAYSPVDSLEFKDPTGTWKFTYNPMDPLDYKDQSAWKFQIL
# Summary of the method: as §1
# ETV1 = ETV1 (Homo sapiens, UniProt P50549 1-477); settings: protein: recombinant; tags: N-terminal GST; dsDNA, one strand shown
# ETV1, sequence (P50549 whole entry): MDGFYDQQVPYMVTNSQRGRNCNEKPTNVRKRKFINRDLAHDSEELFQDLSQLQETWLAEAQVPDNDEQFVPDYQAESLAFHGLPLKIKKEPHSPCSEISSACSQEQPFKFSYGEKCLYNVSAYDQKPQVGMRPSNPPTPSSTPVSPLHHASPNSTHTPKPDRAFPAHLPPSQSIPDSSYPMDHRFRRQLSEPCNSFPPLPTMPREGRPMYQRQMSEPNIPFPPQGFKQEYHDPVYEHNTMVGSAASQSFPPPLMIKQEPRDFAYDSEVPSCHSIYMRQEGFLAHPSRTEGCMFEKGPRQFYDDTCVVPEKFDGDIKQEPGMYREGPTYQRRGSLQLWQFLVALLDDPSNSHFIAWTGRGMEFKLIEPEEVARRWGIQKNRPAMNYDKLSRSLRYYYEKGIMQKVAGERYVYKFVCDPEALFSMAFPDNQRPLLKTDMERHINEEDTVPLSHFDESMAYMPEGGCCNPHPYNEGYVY
# Summary of the method: as §1
# ERF = target: T6, ERF (Homo sapiens, UniProt P50548 1-548); settings: protein: recombinant; tags: N-terminal GST; dsDNA, one strand shown
# T6 sequence: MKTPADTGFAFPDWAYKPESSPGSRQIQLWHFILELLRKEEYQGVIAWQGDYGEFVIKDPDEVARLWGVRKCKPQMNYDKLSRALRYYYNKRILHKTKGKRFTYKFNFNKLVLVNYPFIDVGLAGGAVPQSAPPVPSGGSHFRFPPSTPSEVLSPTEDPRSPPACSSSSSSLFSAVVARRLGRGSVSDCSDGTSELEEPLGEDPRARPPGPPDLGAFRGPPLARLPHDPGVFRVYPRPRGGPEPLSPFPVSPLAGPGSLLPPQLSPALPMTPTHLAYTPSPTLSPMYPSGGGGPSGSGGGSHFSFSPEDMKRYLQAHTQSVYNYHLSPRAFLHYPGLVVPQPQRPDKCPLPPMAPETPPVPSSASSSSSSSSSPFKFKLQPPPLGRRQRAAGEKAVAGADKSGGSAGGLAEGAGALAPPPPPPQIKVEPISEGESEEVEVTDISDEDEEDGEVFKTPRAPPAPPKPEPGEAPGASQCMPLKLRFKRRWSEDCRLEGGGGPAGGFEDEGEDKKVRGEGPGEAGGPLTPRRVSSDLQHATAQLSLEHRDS
# Summary of the method: as §1
# ETV3L = target: T7, ETV3L (Homo sapiens, UniProt Q6ZN32 1-361); settings: protein: recombinant; tags: N-terminal GST; dsDNA, one strand shown
# T7 sequence: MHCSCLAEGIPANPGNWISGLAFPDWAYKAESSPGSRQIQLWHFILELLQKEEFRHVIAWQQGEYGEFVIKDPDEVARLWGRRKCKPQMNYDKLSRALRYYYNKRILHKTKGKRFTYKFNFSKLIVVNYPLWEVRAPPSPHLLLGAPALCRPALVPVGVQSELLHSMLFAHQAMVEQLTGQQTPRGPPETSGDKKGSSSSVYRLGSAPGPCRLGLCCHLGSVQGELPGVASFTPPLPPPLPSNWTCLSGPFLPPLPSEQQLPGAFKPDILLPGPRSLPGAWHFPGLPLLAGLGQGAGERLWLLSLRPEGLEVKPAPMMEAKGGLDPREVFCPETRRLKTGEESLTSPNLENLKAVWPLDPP
# Summary of the method: as §1
# ETS2 = target: T8, ETS2 (Homo sapiens, UniProt P15036 1-469); settings: protein: recombinant; tags: N-terminal GST; dsDNA, one strand shown
# T8 sequence: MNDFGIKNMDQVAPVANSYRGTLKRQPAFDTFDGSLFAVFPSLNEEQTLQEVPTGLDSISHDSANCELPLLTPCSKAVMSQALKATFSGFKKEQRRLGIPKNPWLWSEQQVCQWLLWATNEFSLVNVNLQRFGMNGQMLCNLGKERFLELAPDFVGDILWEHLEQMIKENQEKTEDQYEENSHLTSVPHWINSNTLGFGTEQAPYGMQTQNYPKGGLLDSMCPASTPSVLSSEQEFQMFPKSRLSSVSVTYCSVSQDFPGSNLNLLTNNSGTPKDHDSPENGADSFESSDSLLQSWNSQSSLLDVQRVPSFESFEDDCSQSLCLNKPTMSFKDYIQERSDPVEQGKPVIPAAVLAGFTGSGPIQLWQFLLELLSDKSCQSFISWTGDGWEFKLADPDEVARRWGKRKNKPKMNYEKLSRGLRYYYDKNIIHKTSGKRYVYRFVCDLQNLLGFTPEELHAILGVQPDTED
# Summary of the method: as §1
# SPDEF = target: T9, SPDEF (Homo sapiens, UniProt O95238 1-335); settings: protein: recombinant; tags: N-terminal GST; dsDNA, one strand shown
# T9 sequence: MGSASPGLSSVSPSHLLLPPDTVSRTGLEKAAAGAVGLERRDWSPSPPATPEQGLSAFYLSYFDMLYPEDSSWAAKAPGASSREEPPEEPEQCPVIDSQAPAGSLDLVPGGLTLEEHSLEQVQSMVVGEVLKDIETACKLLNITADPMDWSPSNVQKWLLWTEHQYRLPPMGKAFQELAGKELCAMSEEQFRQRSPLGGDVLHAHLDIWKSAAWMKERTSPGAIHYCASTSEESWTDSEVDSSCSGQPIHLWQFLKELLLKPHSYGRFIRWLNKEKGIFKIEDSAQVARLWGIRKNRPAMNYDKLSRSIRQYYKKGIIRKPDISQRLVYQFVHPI
# Summary of the method: as §1
# ETV7 = target: T10, ETV7 (Homo sapiens, UniProt Q9Y603 1-341); settings: protein: recombinant; tags: N-terminal GST; dsDNA, one strand shown
# T10 sequence: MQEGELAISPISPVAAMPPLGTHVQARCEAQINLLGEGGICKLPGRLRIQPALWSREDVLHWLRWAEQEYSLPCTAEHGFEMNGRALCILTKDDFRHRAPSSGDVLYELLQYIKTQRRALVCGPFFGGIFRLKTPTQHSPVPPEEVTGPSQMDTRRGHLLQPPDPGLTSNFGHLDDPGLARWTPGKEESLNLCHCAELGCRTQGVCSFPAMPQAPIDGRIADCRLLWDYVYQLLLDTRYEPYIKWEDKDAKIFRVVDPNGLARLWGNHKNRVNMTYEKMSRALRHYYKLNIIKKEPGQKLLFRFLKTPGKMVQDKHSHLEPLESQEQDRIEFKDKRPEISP
# Summary of the method: as §1
# ELF5 = target: T11, ELF5 (Homo sapiens, UniProt Q9UKW6-2 1-255); settings: protein: recombinant; tags: N-terminal GST; dsDNA, one strand shown
# T11 sequence: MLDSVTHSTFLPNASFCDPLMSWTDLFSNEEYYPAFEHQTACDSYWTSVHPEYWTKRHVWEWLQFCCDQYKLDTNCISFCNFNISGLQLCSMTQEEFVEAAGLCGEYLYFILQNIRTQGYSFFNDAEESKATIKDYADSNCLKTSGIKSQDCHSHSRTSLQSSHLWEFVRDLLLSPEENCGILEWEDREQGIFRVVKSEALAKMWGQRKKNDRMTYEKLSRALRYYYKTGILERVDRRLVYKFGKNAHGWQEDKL
# Summary of the method: as §1
# ETV3 = target: T12, ETV3 (Homo sapiens, UniProt P41162-2 1-143); settings: protein: recombinant; tags: N-terminal GST; dsDNA, one strand shown
# T12 sequence: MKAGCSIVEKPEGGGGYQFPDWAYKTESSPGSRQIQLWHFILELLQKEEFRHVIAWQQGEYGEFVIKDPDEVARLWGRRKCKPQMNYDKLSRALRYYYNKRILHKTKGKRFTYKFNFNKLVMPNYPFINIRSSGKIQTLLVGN
# Summary of the method: as §1
# ETV6 = ETV6 (Homo sapiens, UniProt P41212 1-452); settings: protein: recombinant; tags: N-terminal GST; dsDNA, one strand shown
# ETV6, sequence (P41212 whole entry): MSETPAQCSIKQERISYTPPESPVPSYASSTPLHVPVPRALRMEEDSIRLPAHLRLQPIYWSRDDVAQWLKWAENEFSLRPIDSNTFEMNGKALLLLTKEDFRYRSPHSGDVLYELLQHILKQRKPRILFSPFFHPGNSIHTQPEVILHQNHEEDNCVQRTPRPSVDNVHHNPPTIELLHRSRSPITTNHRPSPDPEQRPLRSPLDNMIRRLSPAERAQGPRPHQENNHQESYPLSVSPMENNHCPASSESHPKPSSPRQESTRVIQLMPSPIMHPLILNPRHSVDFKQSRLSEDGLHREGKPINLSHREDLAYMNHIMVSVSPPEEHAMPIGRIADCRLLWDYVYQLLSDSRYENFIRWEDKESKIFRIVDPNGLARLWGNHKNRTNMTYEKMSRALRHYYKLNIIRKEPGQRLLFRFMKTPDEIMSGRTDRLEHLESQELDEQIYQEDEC
# Summary of the method: as §1
sequence,measurement,setting,value
CCCGAC,binding signal,FEV,"1.38 fold enrichment (6-mer frequency, TF over GST control)"
same,binding signal,ETV5,"1.31 fold enrichment (6-mer frequency, TF over GST control)"
same,binding signal,HSF1,"1.19 fold enrichment (6-mer frequency, TF over GST control)"
same,binding signal,SPIC,"1.53 fold enrichment (6-mer frequency, TF over GST control)"
same,binding signal,ELF4,"1.29 fold enrichment (6-mer frequency, TF over GST control)"
same,binding signal,ELK4,"1.43 fold enrichment (6-mer frequency, TF over GST control)"
same,binding signal,ETV2,"1.46 fold enrichment (6-mer frequency, TF over GST control)"
same,binding signal,ELF3,"1.53 fold enrichment (6-mer frequency, TF over GST control)"
same,binding signal,CRX,"1.06 fold enrichment (6-mer frequency, TF over GST control)"
same,binding signal,ETV1,"1.36 fold enrichment (6-mer frequency, TF over GST control)"
same,binding signal,ERF,"1.29 fold enrichment (6-mer frequency, TF over GST control)"
same,binding signal,ETV3L,"1.41 fold enrichment (6-mer frequency, TF over GST control)"
same,binding signal,ETS2,"1.27 fold enrichment (6-mer frequency, TF over GST control)"
same,binding signal,SPDEF,"1.44 fold enrichment (6-mer frequency, TF over GST control)"
same,binding signal,ETV7,"1.37 fold enrichment (6-mer frequency, TF over GST control)"
same,binding signal,ELF5,"1.38 fold enrichment (6-mer frequency, TF over GST control)"
same,binding signal,ETV3,"1.25 fold enrichment (6-mer frequency, TF over GST control)"
same,binding signal,ETV6,"1.42 fold enrichment (6-mer frequency, TF over GST control)"

# — PMC7862700, “An all-to-all approach to the identification of sequence-specific readers for epigenetic DNA modifications on cytosine”
